Most compounds without a hit are left out; they make up all but 3.1% or so of the library.
PAX8 reporter: inhibitors of PAX8-driven TPO luciferase reporter, primary screen, RMG-I cells, single concentration; SteadyGlo, 24 h; inhibition, % at 12.6 µM; 360,000 compounds, 1.2% hits; AID 652154, 2013;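 active = mean replicate inhibition at least 60% with every replicate also reaching 60%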;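 note: luciferase light reporting Pax8 driven TPO promoter activity; plate controls were median of neutral control wells for no effect and mitoxantrone controls for full effect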
EBV LMP1 NFkB: EBV LMP1-driven NF-kappaB luciferase reporter inhibitors, primary screen, cell-based, luminescence, single point | LMP1-induced NF-kappaB luciferase reporter cells | inhibition, % at 12.5 µM | 350,000 compounds, 0.69% hits | AID 504558, 2011; in the data active = inhibition above about 41%;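 note: 0% = neutral control wells and 100% = reference inhibitor control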
TWEAK Fn14 block: inhibitors of TWEAK-Fn14 signaling, primary screen, luciferase reporter cells, uHTS; TWEAK-stimulated Fn14 reporter cells, luciferase luminescence, 8 h; inhibition, % at 10 µM; 360,000 compounds, 2% hits; in the data active = inhibition above about 50%
LGR2 antag: inhibitors of bursicon-induced LGR2 CRE-luciferase signal, primary screen, cell-based, HEK293, CRE-luciferase reporter, bursicon stimulation; Drosophila bursicon receptor LGR2 (rickets); 380,000 compounds, 0.35% hits; AID 720647, 2013; bursicon-stimulated, 4 h; inhibition, % at 9.99 µM;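 active = drop in luminescence signal, shown as inhibition above about 50% in the replicate tests, limit read from the data, passing the limit was not always enough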;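 note: agonist challenge used bursicon conditioned medium at about half maximal strength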
TROY signal inh: inhibitors of TROY-driven NF-kB signaling, primary screen, Q293 LMP1-TROYcd cells, NF-kB luciferase, uHTS; Q293 LMP1-TROYcd NF-kB luciferase reporter, 4 h; inhibition, % at 10 µM; 360,000 compounds, 0.98% hits;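 active = compounds whose plate-normalised and pattern-corrected inhibition of the luciferase reporter signal at the single screening dose is 50% or more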
EWS-Fli inh: EWS/Fli-driven NR0B1 reporter inhibitors, primary screen, A673 cells, NR0B1 luciferase, luminescence, MLPCN library; AID 651661, 2012; inhibition, % at 12.6 µM; viability-normalised; 350,000 compounds, 0.67% hits;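 active = mean inhibition of at least 50% after viability correction, with every replicate also passing that limit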;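 note: firefly luciferase signal divided by Alamar Blue viability fluorescence both relative to DMSO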
DNA binding: DNA binders by acridine orange displacement, dose response, counter-screen for EWS/Fli inhibitor project, biochemical, fluorescence polarization, cherry-pick | shares compounds with EWS-Fli inh | 640 compounds, 2% hits | AC35, µM (doses to about 68 µM), without a hit: top-dose activity change, negative = DNA binding | salmon sperm DNA acridine orange fluorescence polarization;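 active = fitted curve reaches a 35% signal fall AC35 below twice the sample's top valid tested dose, actives reach about 48 µM in these data; inactive = the rest, including activity in the rising direction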;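 note: lower polarization ratio signals compound binding to DNA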
Active calls of the source: *; u = inconclusive; x = no result shown; ! = not active in a repeat.

SMILES	PAX8 reporter	EBV LMP1 NFkB	TWEAK Fn14 block	LGR2 antag	TROY signal inh	EWS-Fli inh	DNA binding
C[C@@H]1CN([C@@H](C)CO)C(=O)c2cccc(NC(=O)Nc3ccc(C(F)(F)F)cc3)c2O[C@H]1CN(C)C(=O)Nc1cccc2ccccc12	x	x	x	u	x	17.0	x
C/C(=N\Nc1cccc2cccnc12)c1ccccn1	-62.7	-42.0	69.6*	56.5*	-5.8	60.8*	-0.7%
c1ccc2sc(NCC3CCCO3)nc2c1 (stereo not drawn)	-46.2	-19.8	-10.1	-34.8	-31.7	-57.8	x
C[C@@H]1CCCCO[C@H](CN(C)CC2CCCCC2)[C@H](C)CN([C@@H](C)CO)C(=O)c2cc(NC(=O)Nc3cccc4ccccc34)ccc2O1	28.5	x	x	-10.2	x	18.5	x
CO[C@H]1CN(C)C(=O)c2cc(NC(=O)NC(C)C)ccc2OC[C@H](C)N(Cc2ccc(-c3ccccn3)cc2)C[C@@H]1C	x	x	x	47.2	x	51.5*	11.6%
CCc1ccc(C=C2SC(=S)N(CCCC(=O)Nc3ccc(C(=O)O)cc3)C2=O)cc1	45.3	x	-27.8	-55.3	5.5	24.5	x
CN(C)CC(=O)N[C@@H]1CC[C@@H](CCNC(=O)Nc2ccc(F)cc2)O[C@@H]1CO	-18.7	x	x	4.3	x	1.4	x
C[C@@H]1CN([C@@H](C)CO)C(=O)c2cc(NC(=O)Nc3ccccc3)ccc2O[C@@H]1CN(C)Cc1ccc(C(=O)Nc2ccccc2N)cc1	-19.1	x	x	7.7	x	58.3*	4.9%
COc1ccc2c3c([nH]c2c1)[C@H](CO)N(C)CC31CN(S(=O)(=O)c2cn(C)cn2)C1	x	x	x	3.9	x	2.3	x
Cc1nc(NCCc2cnc[nH]2)c2oc3ccccc3c2n1	x	-3.4	-10.8	5.5	-9.4	-6.7	x
CC(=NNc1cc(C)c2ccccc2n1)c1ccccn1	94.7*	x	x	-11.0	x	64.1*	-2.2%
Cc1ccc(NC(=O)CCN2CCCCC2)cc1	10.4	26.1	99.6*	10.1	68.9*	65.6*	-1.8%
CNC(=O)NC(=O)C(C)OC(=O)CCCc1nc2ccccc2s1 (stereo not drawn)	4.6	0.4	0.5	-6.4	-39.0	9.7	x
CN1C/C(=C/c2ccsc2)C(=O)/C(=C/c2ccsc2)C1	8.2	-5.5	24.6	8.4	-4.5	61.5*	-12.7%
O=C(O)c1ccccc1C(=O)Nc1ccc(Oc2ccc3ccccc3c2)cc1	-45.8	-14.0	21.3	-80.7	28.5	57.7*	0.5%
O=C(Nc1ccc(Cl)c(Cl)c1)N[C@@H]1CC[C@@H](CCn2cc(C3CC3)nn2)O[C@H]1CO	-4.3	x	x	-12.9	x	-13.1	x
C[C@H](O)C#Cc1ccc2c(c1)O[C@@H](CN(C)Cc1ccc(-c3ccccc3)cc1)[C@H](C)CN([C@@H](C)CO)S2(=O)=O	87.2*	-118.4	36.1	20.0	6.5	67.1*!	-8.6%
C[C@@H]1CN([C@@H](C)CO)C(=O)c2cccc(NS(=O)(=O)c3ccc(F)cc3)c2O[C@@H]1CN(C)Cc1ccc(C(=O)Nc2ccccc2N)cc1	x	x	x	-3.8	x	55.3*	-8.2%
O=C1Nc2ccccc2C1=Nc1ccc(Br)cc1	0.3	-27.6	-14.0	-4.6	-48.2	55.1*	-14.0%
COc1ccccc1-c1cnc2c(c1)C(=O)N([C@@H](C)CO)C[C@H](C)[C@@H](CN(C)C)O2	x	x	x	14.3	x	-6.7	x
c1ccc(-c2cc(-c3nc(-c4ccccn4)no3)c3ccccc3n2)cc1	x	12.2	22.4	x	-4.4	x	x
COCC(=O)N1CC(=O)N2[C@@H](CO)[C@@H](c3ccc(C#CC4CC4)cc3)[C@@H]2C1	-9.4	x	x	-5.5	x	1.1	x
COc1cccc(O)c1CN1CCC(C(=O)Nc2ccc(-c3cccc(C)c3)cc2)CC1	31.9	-13.3	29.7	4.8	39.7	57.8*	4.5%
CC1(C)N=C(N)N=C(N)N1c1ccc(OCCCOc2ccccc2)c(Cl)c1	71.1*	-4.7	86.6*	-1.7	5.7	58.8*	-2.8%
C[C@H]1CN([C@@H](C)CO)C(=O)c2cccc(NC(=O)CCCCCC(=O)Nc3ccccc3N)c2O[C@@H]1CN(C)Cc1ccc2c(c1)OCO2	x	x	x	3.4	x	56.8*	11.1%
SMILES	PAX8 reporter	EBV LMP1 NFkB	TWEAK Fn14 block	LGR2 antag	TROY signal inh	EWS-Fli inh	DNA binding
COc1ccc(-c2nc(=S)c3c(n2CCN2CCOCC2)CC(C)(C)OC3)cc1	x	-2.4	8.8	x	32.2	x	x
O=C(Nc1ccc2c(c1)OCO2)N1C[C@@H]2N[C@H](C1)C2c1ccc(C=Cc2ccccc2)cc1 (stereo partly drawn)	-18.8	x	x	15.8	x	65.1*!	-5.4%
CN1c2ccc(-c3ccc(C#N)cc3)cc2[C@H]2[C@H](CCN2S(=O)(=O)c2cccc(F)c2)[C@@H]1CO	73.0*	x	x	2.3	x	61.2*	-11.0%
CC(=O)Nc1cccc(C(=O)OC(C)C(=O)NCc2ccc3c(c2)OCO3)c1 (stereo not drawn)	-7.4	-4.9	7.6	5.4	-3.1	0.1	x
C[C@H]1CN([C@@H](C)CO)C(=O)CCCn2cc(nn2)CO[C@@H]1CN(C)C(=O)CCCN(C)C	-8.4	x	x	-12.0	x	-10.4	x
O=C(NC(c1ccc(F)cc1)c1ccc2ccccc2n1)C1CCN(Cc2cccc(C(F)(F)F)c2)CC1 (stereo not drawn)	54.1	x	39.2	33.3	44.9	58.0*	3.7%
O=C1Nc2ccccc2C1=Nc1ccccc1-c1ccccc1	9.4	78.0*	15.7	2.9	6.7	54.8*	-4.6%
CCN(CC)CCNc1cc(C)c(C#N)c2nc3ccccc3n12	-23.6	-2.5	-31.2	5.8	-7.0	-5.3	x
CCCN(C)C[C@@H]1Oc2cc(C#CCC3CCCC3)ccc2S(=O)(=O)N([C@@H](C)CO)C[C@H]1C	-20.8	x	x	12.0	x	-2.6	x
Cc1ccccc1NC(=O)c1c(C)cc(=O)oc1C	2.3	-2.2	7.1	12.1	-15.2	-6.7	x
Cc1ccc(NC(=O)c2cc(S(=O)(=O)NCC3CCCO3)ccc2F)cc1 (stereo not drawn)	0.2	0.2	-17.5	-13.1	-5.8	0.4	x
C[C@@H]1CCCCO[C@@H](CN(C)Cc2ccc(C(=O)Nc3ccccc3N)cc2)[C@@H](C)CN([C@H](C)CO)C(=O)c2cc(NS(=O)(=O)c3ccccc3)ccc2O1	-2.5	x	x	5.5	x	9.9	x
Cc1cc(C(=O)CN2C(=O)c3ccccc3S2(=O)=O)c(C)n1C(C)C	71.5*	70.4*	92.7*	75.8*	83.7*	73.0*	-6.1%
